Assay results reported in PubChem BioAssay (NCI).
Compounds without any hit were thinned out: in the full panel of roughly 83,000, 20% have a hit.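 Note: values are percent growth. 100 is the growth of untreated cells, values between 100 and 0 indicate rising inhibition; between -100 and 0 indicates cell death.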 The source made the active and inactive calls. How the source made its calls: active means growth percent below 10; inactive means the rest.

test system: NCI-H23 lung; test: NCI-60 one-dose screen, 48 h (100 = growth as untreated, 0 = no growth, -100 = all killed); settings: 10 µM unless noted

SMILES	growth
CCOC(=O)C1=C(C)Nc2nnc(Nc3ccccc3)n2C1c1ccccc1 (stereo not drawn)	72.4% (inactive)
COc1cc(OC)c(S(N)(=O)=O)cc1C(=O)/C=C/c1ccccc1	28.2% (inactive)
CCOC(=O)/C(F)=C/C1CC1C1CCCCC1 (stereo not drawn)	97.4% (inactive)

test system: NCI-H226 lung; test: as above; settings: 10 µM unless noted

SMILES	growth
CC(=O)Oc1ccc(CCN2C(=O)CSC2=S)cc1	89.4% (inactive)
COc1cc(/C=N/n2cnc3oc(-c4ccccc4)cc3c2=N)cc(CN2CCOCC2)c1O	62.4% (inactive)
CCOC(=O)/C=c1\sc2n(c1=O)C1C(NN=2)N(CC)C(=O)N1CC (stereo not drawn)	81.2% (inactive)
CN(C)c1ccc(/C=N/Nc2nc(N/N=C/c3ccc(N(C)C)cc3)nc(N3CCOCC3)n2)cc1	93.5% (inactive)
COc1cc2oc(-c3cccc(NC(=O)c4cc(NC(=O)[C@H](C)NC(=O)OC(C)(C)C)ccc4C)c3)cc(=O)c2c(OC)c1OC	80.6% (inactive)
CN1CCN(Cc2ccc(NC(=O)c3cncc(C#Cc4cnc5ccc(NC6CCOCC6)nn45)c3)cc2C(F)(F)F)CC1	-53.1% (active)
O=C(Nc1ccc(Cl)cc1)Nc1nc2ccc([N+](=O)[O-])cc2s1	-15% (active)
CCCCCCNC(=O)Oc1ccc(/C(=C(/C)c2ccc(OC)cc2)c2ccc(OCCN3CCCC3)cc2)cc1	96.6% (inactive)
O=c1c2ccccc2nc(COc2ccccc2)n1/N=C/C=C/c1ccccc1	98.1% (inactive)
CCCCCc1ccc(S(=O)(=O)N(C(C)=O)c2cccc(-c3csc(N(CCN4CCN(C)CC4)C(C)=O)n3)c2)cc1	85.3% (inactive)
